From PubChem BioAssay AID738 (SRMLSC, 2007)
Among all 98,000 compounds or so, about 4,900 (5%) were called active. The entries come from a sample that favours actives as a whole. Unmarked numbers belong to inactive results. No stated cut-off is given here; in the data, active means inhibition above about 30%; inactive means the rest.

Test: growth inhibition of yeast control strain, primary screen, counter-screen for post-Golgi transport modulator project (AID 738)
Conditions: efflux-deficient yeast background strain, growth absorbance A615, 16 h; at 10 µM; hits give high values

Structure (SMILES)	inhibition
CC(Cc1cccs1)NC(=O)NC1CCCCC1 (configuration not stated)	4.21%
COC(=O)c1[nH]c2ccccc2c1NC(=O)CN1CCCc2ccccc21	43.4% (active)
CCOC(=O)c1nn(-c2cccc(C)c2)cc1C(=O)c1ccccc1	12.9%
CCCOc1ccc2c3c(c(=O)oc2c1OCCC)CCC3	36.1% (active)
CCOC(=O)c1cc2ccccc2nc1C	3.8%
CCOc1ccc(CNC(=O)C2CCC(=O)N2C2CCCC2)cc1OC (configuration not stated)	13.3%
O=C(COc1ncnc2c(Cl)cc(Cl)cc12)N1CCN(S(=O)(=O)c2ccccc2)CC1	0.78%
CCOc1cc(C2C(C(=O)OC)=CN(C3CCCC3)C=C2C(=O)OC)cc(Br)c1O	38.7% (active)
O=C(Cn1cnc2ccccc2c1=O)NCC1COc2ccccc2O1 (configuration not stated)	-2.34%
O=S(=O)(O)c1nc2ccccc2n1Cc1ccc(Cl)cc1	2.95%
c1ccc(CSc2nnc(-c3ccco3)n2Cc2ccccc2)cc1	38.6% (active)
COc1ccc2c(c1)SC(C)CC2=O (configuration not stated)	-5.53%
Cc1ccccc1OCC(=O)Nc1ccc(N2CCN(C(=O)C(C)C)CC2)c(Cl)c1	6.6%
CCC(C)(C)n1nnnc1C(c1cccs1)N1CCN(c2nc3ccccc3s2)CC1 (configuration not stated)	34.9% (active)
Cc1ccc(S(=O)(=O)N(CC(=O)N/N=C/c2ccc(F)cc2)c2cccc3cccnc23)cc1	6.82%
Cn1nc(-c2ccccc2)c(-c2nc(-c3ccc(Cl)cc3)no2)c1Cl	-5.95%
CCCN(CCC)CCNC(=O)c1cc2c(C)nc3ccccc3c2o1	-0.17%
CCN(CC)c1nc(-c2ccccc2)cc(C(F)(F)F)c1C#N	13.7%
CC(=O)c1ccc(Cc2ncc(C(F)(F)F)cc2Cl)s1	5.66%
COc1ccc(Cl)cc1NC(=O)CN(C)C(=O)CNC(=O)C12CC3CC(CC(C3)C1)C2	11.5%
COc1ccc(OCC(=O)NCCc2ccc(S(N)(=O)=O)cc2)cc1	-0.6%
COc1ccc(SCc2noc(C(=O)NCC3CCCO3)c2C(=O)O)cc1 (configuration not stated)	0.46%
COc1cc(Cl)c(C)cc1NC(=O)CSc1nnc(-c2cccnc2)n1Cc1ccco1	3.14%

Structure (SMILES)	inhibition
CCOc1cc(NC(=O)c2ccco2)c(OCC)cc1NC(=O)COc1ccccc1	6.65%
O=C(CSc1ncnc2c1cnn2CCc1ccccc1)Nc1ccc(F)cc1	-3.75%
O=C1CSC(c2ccccc2)N1c1nc(-c2ccc(Cl)cc2Cl)cs1 (configuration not stated)	5.96%
Cc1ccsc1-c1nc(CSCC(=O)NCCN2CCCC2)c(C)o1	34.5% (active)
Cc1cc([N+](=O)[O-])c(-c2ccc(/C=N/n3cnnc3)o2)cc1Cl	19.7%
O=c1[nH]n(-c2cccc(Cl)c2)c2ncccc12	16.8%
CC1=NN(C(=O)Cc2ccc(C)cc2)C(O)(c2cccnc2)C1 (configuration not stated)	4.82%
CCCCCCn1c(SCC(=O)c2ccccc2)nc2c1c(=O)[nH]c(=O)n2C	12.4%
CCOC(=O)c1cc2sccc2n1Cc1ccc(C#N)cc1	33.7% (active)
COc1ccc(C)cc1S(=O)(=O)NC1CCCCC1	2.46%
Clc1ccc(-c2nnc(-c3ccccc3)nc2N2CCSCC2)cc1	51% (active)
COc1cccc(CNCCc2c[nH]c3ccccc23)c1OCc1ccccc1F	15.9%
CC(C)c1ccc(-c2noc(C3CCCN(S(C)(=O)=O)C3)n2)cc1 (configuration not stated)	-5.28%
Cc1ccc(Cl)cc1NC(=O)COC(=O)C1CCCCC1	-5.31%
Cc1[nH]n(-c2cccc(Cl)c2)c(=O)c1/C=N/n1c(C)nc2ccccc2c1=O	9.33%
COCCOC(=O)C1=C(C)NC(=O)CC1c1cc2c(cc1Br)OCO2 (configuration not stated)	-3.67%
Cc1ccc(-c2nc(C)sc2CC(=O)O)cc1	6.8%
Cc1cc(C)nc(SC(C)C(=O)N/N=C/c2cccs2)n1 (configuration not stated)	6.8%
Cc1ccc(S(=O)(=O)N(CC(=O)N2CCc3ccccc3C2)c2cccc(Cl)c2)cc1	53.7% (active)
CCS(=O)(=O)n1nc(-c2ccc(OC)cc2)nc1SC	9.73%
O=C(COc1ccccc1)Nc1nonc1NC(=O)COc1ccccc1	14.2%
COc1ccc(C(=O)NNC(=O)c2cnccn2)cc1[N+](=O)[O-]	7.69%
OC(COc1cccc2ccccc12)CN1CCN(c2ccccn2)CC1 (configuration not stated)	-6.3%

Structure (SMILES)	inhibition
COc1ccccc1N1CCN(Cc2nnnn2CCc2ccccc2)CC1	7.81%
COc1ccc(C(=S)Nc2ccccc2)cc1	-2.5%
CCc1nc2oc3ccccc3c(=O)c2c(=O)n1Cc1ccc(OC)cc1	11.8%
CSCCC(NS(=O)(=O)c1ccc2c(c1)oc(=O)n2C)C(=O)NC1CCCc2ccccc21 (configuration not stated)	-5.76%
CCn1c(SCC(=O)c2ccc3ccccc3c2)nnc1-c1cccs1	5.6%
O=C(Nc1ccc(Cl)cc1)c1ccsn1	25.9%
COc1ccc(NC(=S)N2N=CCC2c2ccccc2)cc1 (configuration not stated)	10.8%
CC1CCN(CC(=O)c2c[nH]c3ccccc23)CC1	6.25%
O=C(c1ccccn1)c1ncc(C(F)(F)F)cc1Cl	5.57%
Cc1nc(Cl)c2oc3ccccc3c2n1	-0.78%
CN(C(=O)CSc1nnnn1-c1ccccc1)C1CCCCC1	38% (active)
CC1(C)CC(=O)C(C=NCCN2CCN(C(=S)Nc3cccc(Cl)c3)CC2)=C(O)C1	1.4%
COc1ccc2[nH]c(=O)c(CN(Cc3nnnn3CCc3ccccc3)CC3CCCO3)cc2c1 (configuration not stated)	5.93%
Cc1cc(C)n(C(=O)c2ccc(C)c(S(=O)(=O)N3CCOCC3)c2)n1	11.4%
O=C(CNC(=O)OCc1ccccc1)Oc1cc2oc(=O)cc(-c3ccccc3)c2cc1Cl	34.6% (active)
COc1ccc(N2CCN(Cc3cc(=O)oc4ccc5ccccc5c34)CC2)cc1	31% (active)
Clc1ccccc1-c1cc(COc2ccc3ccccc3c2)no1	1.75%
CO/N=C/c1ccc(N2CCN(C(=O)c3cccc(Cl)c3)CC2)c([N+](=O)[O-])c1	-2.25%
Cc1ccc(NC(=O)C(C)c2cccc(C(=O)c3ccccc3)c2)cc1 (configuration not stated)	9.41%
COc1ccc(C(=O)Nc2ncc3c(n2)-c2ccccc2CC3)cc1	-6.73%
Cc1cc2cc(CN(Cc3cccs3)Cc3nnnn3CC3CCCO3)c(=O)[nH]c2cc1C (configuration not stated)	37.9% (active)
O=C(COc1ccc(Br)cc1F)NC1CCN(Cc2ccccc2)CC1	37.7% (active)
CS(=O)(=O)N1CCN(c2ccc(C(=O)NC3C4CC5CC(C4)CC3C5)cc2[N+](=O)[O-])CC1 (configuration not stated)	-2.2%

Structure (SMILES)	inhibition
COc1ccccc1N1CCN(C(=O)c2cc(-c3ccc(Br)cc3)on2)CC1	33.2% (active)
Cc1ccccc1OC(=O)Cn1c(C(F)(F)F)nc2ccccc21	12.9%
CC(C)(C)NC(=O)NC(=O)COC(=O)Cn1c(C(F)(F)F)nc2ccccc21	2.81%
COc1ccc(-n2nnnc2SCC(=O)Nc2ccccc2)cc1	2.21%
O=C(NC12CC3CC(CC(C3)C1)C2)N1CCCC(CO)C1 (configuration not stated)	7.31%
Cn1c(NN)nc2sc3c(c2c1=O)CCC3	7.4%
Cc1nnc(NC(=O)Nc2ccc(Cl)c(Cl)c2)s1	3.53%
O=C(Nc1ccn(Cc2ccccc2F)n1)c1ccc(COc2ccc(Cl)cc2Cl)o1	27.6%
O=C1Nc2cc(Cl)c(Cl)cc2N(O)N1c1cc(Cl)cc(Cl)c1	33.2% (active)
CCC(c1nnnn1Cc1ccco1)N(CCc1ccccc1)Cc1cc2ccc(OC)cc2[nH]c1=O (configuration not stated)	5.86%
COc1ccc2nc(N3CCCC(O)C3)c(C#N)cc2c1 (configuration not stated)	6.9%
Cn1c(SCc2nc3ccccc3s2)nnc1-c1ccc2c(c1)OCO2	33.8% (active)
CC(C)NC(=O)c1ccc(Sc2ccccc2)c([N+](=O)[O-])c1	-2.82%
CC(Sc1nnc(Cc2ccc([N+](=O)[O-])cc2)o1)C(N)=O (configuration not stated)	5.64%
Cn1cc(S(=O)(=O)N2CCC(Cc3ccccc3)CC2)c(=O)n(C)c1=O	2.66%
Cc1cccc2cc(CN(Cc3cccs3)C(c3nnnn3C3CCCC3)C(C)C)c(=O)[nH]c12 (configuration not stated)	23%
CC(C)NS(=O)(=O)c1ccc(OCC(=O)Nc2ccc3c(c2)OCCO3)cc1	3.4%
O=C(Nc1cccc2ncccc12)c1ccc(-c2ccc(Cl)cc2Cl)o1	37.2% (active)
Cn1c(C(=O)NCCCN2CCN(c3cccc(Cl)c3)CC2)cc2c(=O)n(C)c3ccccc3c21	95.8% (active)
O=C(NCCc1ccccc1)c1ccc(NC2=NC3CS(=O)(=O)CC3S2)cc1 (configuration not stated)	-1.06%
COCCn1c(CN(Cc2ccccc2)Cc2ccccc2)nc2c1c(=O)n(C)c(=O)n2C	14.8%
CC(C)N(c1ccccc1)c1ncnc(NCCC(=O)O)c1[N+](=O)[O-]	5.97%
COc1ccc(N(CC(=O)N/N=C/c2cccc3c2OCCO3)S(=O)(=O)c2ccc(NC(C)=O)cc2)cc1	0.15%
